# The entries come from a sample that favours hits as a whole.
# Pf apPOL inh: Pf-apPOL inhibitors, biochemical, fluorescence; inhibition, % at 10 µM; actives 0.25% (n = 210,000); Plasmodium falciparum apicoplast DNA polymerase (apPOL); Recombinant Pf-apPOL, molecular beacon fluorescence, 1.5 h
# mHTT-CaM PPI inh: mutant huntingtin-calmodulin interaction inhibitors – biochemical, AlphaScreen, primary screen; inhibition, % at 15 µM; actives 3.6% (n = 190,000); P42858; AlphaScreen His-mHTT/GST-CaM binding, luminescence; AID 1671202, 2021;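 also: 0% = both proteins with DMSO and 100% = one protein alone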
# * = called active by the depositor; . = not tested or not shown. Rule as the data show it: active = inhibition above about 50%; inactive = the rest.
SMILES,Pf apPOL inh,mHTT-CaM PPI inh
O=C(CSc1nc2c(c(=O)n1-c1ccccc1)SCC2)Nc1ccccc1F,-5,0
O=C(Nc1ccc2oc(-c3cc(F)c(F)cc3Cl)nc2c1)c1ccco1,0,2
CCn1nccc1C(=O)Nc1nc2c(s1)CN(S(=O)(=O)c1ccc(C)cc1)CC2,-4,10
Cc1ccc(NC(=O)C2CCCN(S(=O)(=O)c3cccs3)C2)cn1 (stereo unspecified),-1,-3
Cc1cccc(NC(=O)C2CC(=O)N(CCc3c[nH]c4ccc(Cl)cc34)C2)c1C (stereo unspecified),7,71*
CNc1nccc(N2CCC(CC(=O)NCc3ccc(F)cc3)CC2)n1,-6,6
CC(=O)N1CCN(c2ccc(NC(=O)COc3ccc(Cl)cc3Cl)cc2)CC1,-16,50*
Cc1c(C(=O)O)cccc1-c1ccc(/C=C/[N+](=O)[O-])o1,-12,3
CCN(C(=O)CN1C(=O)c2ccccc2C1=O)c1ccccc1,-1,98*
Cc1cc(OCC(=O)N2CCC(C)CC2)nc(-c2ccc(F)cc2)n1,-4,0
CCN1C(=O)C2(SCCN2C(=O)c2cccc(F)c2)c2cc(F)ccc21 (stereo unspecified),8,56*
Cc1ccccc1S(=O)(=O)N1CCc2c(c(COCc3ccccc3)nn2C)C1,3,60*
Cn1ccc2c(-c3cncc4ccccc34)cc3c(c21)C1CCC3C1 (stereo unspecified),0,100*
CCn1cc(NC(=O)Nc2c(C)cccc2C)c2ccccc21,-7,-2
Cc1cc(NCc2ccco2)nc2ccccc12,0,6
CCOCCCNC(=O)C1(C)CCC(=O)N1Cc1ccccc1Cl (stereo unspecified),-6,-4
CC(=O)N1CCC2(CCc3ccccc3O2)CC1,-5,3
COc1ccc(C(O)c2nccn2C)cc1 (stereo unspecified),52*,-5
COc1cc(-c2csc(C)n2)ccc1O,0,-4
CCCC1C(=O)CC(C#N)(C#N)C(C#N)(C#N)C1c1ccccc1 (stereo unspecified),-2,15
COc1ccc(-n2c(=O)c3c4c(sc3n3cnnc23)CCCC4)cc1,1,7
Cn1nc(C(=O)NCc2ccccc2)c2c1CCN(C(=O)c1ccc(Br)o1)C2,-4,16
Cc1cccc(N(CC(=O)Nc2ccc(F)cc2)S(=O)(=O)c2ccccc2)c1C,32,100*
O=C(C1=NNc2ccccc2S1(=O)=O)N1CCCCCC1,2,-9
CCn1c(N2CCC(C(=O)NCCC3=CCCCC3)CC2)cc(=O)n(C)c1=O,5,51*
SMILES,Pf apPOL inh,mHTT-CaM PPI inh
O=C(Nc1ccc(Nc2ccccc2)cc1)c1ccccc1F,-2,33
CCCC1c2ccc(C)n2CCN1C(=O)Nc1ccc(C)c(F)c1 (stereo unspecified),4,10
COC(=O)c1ccc(C(=O)Nc2nnc(-c3cc(Cl)ccc3Cl)o2)cc1,-4,-24
COc1ccc(Nc2nc(N)nc(CN3CCCCC3)n2)cc1,-4,0
COc1ccccc1NC(=O)c1c(NCc2ccc(OC)c(OC)c2)sc2c1CCC2,-15,27
O=C1CSC(c2ccc(F)c(F)c2)N1c1ccc(I)cc1 (stereo unspecified),0,-22
Cc1c(Br)c(C(F)(F)F)nn1CC(=O)N(C)c1ccccc1,0,-5
Cn1c(C(=O)NCc2ccco2)cc2c1CCN(Cc1ccccc1)C2,-1,48
COc1cc(OC)cc(C2=Cc3ccccc3C(CC(=O)c3ccco3)N2c2ccc(-c3cncnc3)cc2)c1 (stereo unspecified),-6,97*
CCOc1cccc(CN2CCc3nc(Nc4cc(OC)cc(OC)c4)ncc3C2)c1,-3,26
Cc1ccc(S(=O)(=O)N2CCC(=O)N(C(COC(=O)Nc3ccccc3)Cc3ccccc3)CC2)cc1 (stereo unspecified),-10,2
O=C(NC(Nc1cccc(C(F)(F)F)c1)C(=O)c1ccccc1)c1cccs1 (stereo unspecified),-6,83*
Cc1ccccc1OCC1CNC(=O)O1 (stereo unspecified),10,1
COc1ccc(NC(=O)N2CCc3c(c4ccccc4n3C)C2)cc1,-4,51*
CC1CCCCC1NC(=O)CCSCc1ccccc1Cl (stereo unspecified),-18,-16
O=[N+]([O-])C(/C=C(\Cl)[N+](=O)[O-])=C1N(c2ccccc2)CCN1c1ccccc1,-4,30
C=CC[n+]1ccc(/C=C/c2ccccc2O)c2ccccc21,-4,69*
Cc1ccc2nc(C(F)(F)F)cc(N3CCN(C=C(C#N)S(=O)(=O)c4ccccc4)CC3)c2c1,-12,.
CCN(CC)c1ccc(CNC(=O)c2ccc3[nH]c4c(c3c2)CN(C(C)=O)CC4)cc1,0,69*
Cc1cc(N)c(-n2c(C)c3c(C)nnc(C)c3c2C)cc1C,0,88*
Cc1cccc(-c2noc(C3CCCN3C(=O)COc3ccc(Cl)cc3C)n2)c1 (stereo unspecified),-4,76*
O=C(c1ccc(Cn2cncn2)cc1)N1CCN(c2ccc(Cl)cc2)CC1,-11,5
O=C(CN1CCc2ccccc2C1C(=O)N1CCCC1)N1CCN(C2CCCCC2)CC1 (stereo unspecified),0,9
CC1CCc2cc(F)cc3c(O)c(C(=O)NCCN4CCOCC4)c(=O)n1c23 (stereo unspecified),-83,26
O=C(Nc1nnc(-c2ccsc2)o1)c1ccccc1F,-5,40
SMILES,Pf apPOL inh,mHTT-CaM PPI inh
COc1ccc(-c2nc3ccccc3[nH]2)cc1,-4,10
CN1CCC2(CC1)N=C(c1ccc(Br)cc1)CC(c1cc(Cl)ccc1O)N2 (stereo unspecified),-9,100*
COc1ccccc1C1CC(c2ccccc2O)=NC2(CCN(C(C)C)CC2)N1 (stereo unspecified),-3,66*
COc1cccc(C2Oc3ccccc3C3=C2C(c2ccc(F)cc2)n2ncnc2N3)c1 (stereo unspecified),-1,19
O=C1CC(C(=O)N2CCc3ccccc3C2)CN1CCc1c[nH]c2ccc(Cl)cc12 (stereo unspecified),3,65*
CCc1ccc(CN2CCC(C(=O)NCc3ccco3)CC2)cc1,1,8
COc1ccc(Cl)cc1S(=O)(=O)NCC(c1cccn1C)N1CCCC1 (stereo unspecified),-7,-2
O=C(Cc1nc(-c2ccccn2)n[nH]1)Nc1ccccc1,-4,73*
CCN(CC)S(=O)(=O)c1ccc(-c2nnc3sc4ccc(C)c(C)c4n23)cc1,2,2
O=C(Nc1ccc(S(=O)(=O)N2CCOCC2)cc1)C(c1ccccc1)c1ccccc1,-11,9
COc1cc(CNC2CCCCCC2)c([N+](=O)[O-])cc1OC,0,0
Brc1csc(CN2CCc3nc(Nc4ccccc4)ncc3C2)c1,1,0
CSc1cccc(NC(=O)C2(S(=O)(=O)c3ccc(Cl)cc3)CC2)c1,-5,-15
CC(C)(C)N=C1Nc2ccccc2NC12CCCN(C(=O)c1ccc(C#N)cc1)C2 (stereo unspecified),1,36
c1ccc(-c2nnc3n2C2(CCCC2)Cc2ccccc2-3)cc1,3,-2
O=C1NN(c2ccc(F)cc2)C(=O)/C1=C/c1cccc([N+](=O)[O-])c1,1,13
Cc1cccc(C(=O)N2CCC(=O)N([C@H](COCc3cccc(C(F)(F)F)c3)Cc3ccccc3)CC2)c1,-7,99*
O=C(Nc1nccs1)C1CC(=O)N(CCc2c[nH]c3ccc(Cl)cc23)C1 (stereo unspecified),0,63*

# Screens from PubChem.
